PubChem BioAssay AID504834 (National Center for Advancing Translational Sciences (NCATS), 2011)
About 22,000 (6.9%) of roughly 320,000 compounds were called active. Roughly 27% stayed inconclusive and do not appear here. What follows is part of a selection rich in actives, with near analogues and random picks from the rest. A call without a number means that no potency is given here. A number with no mark means an inactive call. Calls come from the whole dose curve; as a rule, active = well fitted inhibition curve with a large enough effect; inconclusive = small, poorly fitted or top-dose-only effect, or another doubt; inactive = no such curve, though single readings can be large or run the other way.

Test: Primary qHTS for delayed death inhibitors of the malarial parasite plastid, 96 hour incubation
Conditions: P. falciparum luciferase reporter growth; series mostly up to 28.7 µM
In short: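 Parasite growth measured via integrated firefly luciferase reporter in P. falciparum. Infected erythrocytes at 2% hematocrit, 0.05% parasitemia final were treated 96 hours at 37 C under 5% CO2, and luminescence was read.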
Potency is the fitted concentration of half-maximal effect.

Row | SMILES | Potency | activity change, negative = inhibition
1 | Nn1c(Cc2cccc3ccccc23)nnc1SCC(=O)N1CC(=O)Nc2ccccc21 | inactive | 
2 | Oc1ccccc1CNc1ncc(Br)cc1Br | 13.1 µM (active) | 
3 | CC1(C(=O)OCC(=O)Nc2ncc(Cl)cc2Cl)CC1(Cl)Cl (stereo unspecified) | inactive | 
4 | O=C(COc1ccccc1)Nc1ccc(C(=O)N2CCCC2)cc1 | inactive | 
5 | CC1CCN(S(=O)(=O)c2ccc3c(ccn3CC(=O)O)c2)CC1 | inactive | 
6 | O=C(CCNS(=O)(=O)c1cccs1)N1CCN(c2ccc(F)cc2)CC1 | inactive | 
7 | CCOC(=O)c1sc(NC(=O)CCN2CCOCC2)c(C(=O)OCC)c1C | inactive | 
8 | CC1CCN(C(=O)COC(=O)c2cc(=O)[nH]c3ccccc23)CC1 | inactive | 
9 | Cc1cc(NC(=O)Nc2c[nH]c(=O)[nH]c2=O)ccc1Br | inactive | 
10 | COc1ccc(C(=O)NCCNc2ccc([N+](=O)[O-])cn2)cc1 | inactive | 
11 | Cc1ccc(-c2csc(NC(=O)C3=COCCO3)n2)cc1C | 6.57 µM (active) | 
12 | O=C(CNC(=O)c1ccc2ccccc2c1)Nc1ncccc1O | inactive | 
13 | CCN(CC)S(=O)(=O)c1ccc(N2CC(C(=O)NCc3cccnc3)CC2=O)cc1 (stereo unspecified) | inactive | 
14 | O=C(CNC(=O)c1ccccc1F)c1ccc(Br)cc1 | inactive | 
15 | CN1CCN(NC(=O)c2ccc(S(=O)(=O)N3CCCCCC3)cc2)CC1 | inactive | 
16 | Cc1cc(=O)[nH]c2nnnn12 | inactive | 
17 | CC(=O)Nc1ccc(NC(=O)CSc2nnnn2C2CCCCC2)cc1 | inactive | 
18 | Cc1nn(-c2ccccc2)c(C)c1/C=N/NC(=O)CSc1nc2ccccc2c(=O)n1-c1ccccc1 | inactive | 
19 | C[C@@H](Nc1nc(-c2ccccc2)nc2c1oc1ccccc12)C(=O)O | inactive | 
20 | O=S1(=O)N=C(N(CCO)/N=C/c2ccccc2F)c2ccccc21 | inactive | 
21 | O=S(=O)(c1cccc(-c2cn3ccccc3n2)c1)N1CCCC1 | inactive | 
22 | CCOc1ccc(NC(=O)CN(C)C(=O)c2c(C)noc2C)cc1OCC | inactive | 

Row | SMILES | Potency | activity change, negative = inhibition
23 | CCn1nnnc1SCC(=O)c1ccc(C)cc1C | 7.38 µM (active) | 
24 | CCn1c(SCC(=O)Nc2ccccc2F)nc2c(c1=O)SC(C)C2 (stereo unspecified) | 11.7 µM (active) | 
25 | O=C(NCc1ccco1)c1ccc([N+](=O)[O-])cc1Cl | inactive | 
26 | O=C(O)CCC(=O)Nc1ccc(OCC2CCCO2)cc1 (stereo unspecified) | inactive | 
27 | O=C(NCc1ccncc1)c1ccc(NS(=O)(=O)c2cccc([N+](=O)[O-])c2)cc1 | inactive | 
28 | CCOC(=O)C1=NNC2(c3ccc(Cl)cc3)C(=O)N(c3cc(C)cc(C)c3)C(=O)C12 (stereo unspecified) | inactive | 
29 | COc1ccc(C(=O)NC2CC(C)(C)NC(C)(C)C2)cc1OC | inactive | 
30 | CCOc1ccc(CNC(=O)C2CCCN(c3nnc(C)c4c(C)n(-c5ccccc5)nc34)C2)cc1 (stereo unspecified) | inactive | 
31 | Cn1c2ccccc2c2cc(/C=C(\NC(=O)c3ccccc3)C(=O)NCC(=O)O)ccc21 | inactive | 
32 | CS(=O)(=O)c1ccc(-c2nnn(CC(=O)Nc3ccc4c(c3)OCCO4)n2)cc1 | inactive | 
33 | CCOC(=O)c1c(CN2CCOCC2)n(-c2ccccc2)c2ccc(O)cc12 | inactive | 
34 | C[C@H](OC(=O)n1ccnc1)[C@@H]1O[C@@]2(C)CCC[C@@H]1O2 | inactive | 
35 | CCCc1nc2c(c(=O)c3ccccc3n2C)c(=O)n1C1CCCCCC1 | 14.7 µM (active) | 
36 | COc1ccc(CN2CCCC(N3CCc4ccccc4C3)C2)c(O)c1 (stereo unspecified) | 8.28 µM (active) | 
37 | CS(=O)(=O)C1=NN2C(=N)/C(=C\c3ccc(OCCOc4ccccc4)cc3)C(=O)N=C2S1 | inactive | 
38 | O=C(CCCC(=O)N(CC(=O)NC1CCCC1)Cc1ccccc1Cl)Nc1ccccn1 | inactive | 
39 | CCn1c(Cc2ccccc2)nnc1SCc1nc2ccccc2c(=O)[nH]1 | inactive | 
40 | O=c1[nH]c(CSc2ccccc2)nc2c1oc1ccccc12 | 5.22 µM (active) | 
41 | CCOc1ccc(C(=O)N(Cc2ccc(N(C)C)cc2)C2CCS(=O)(=O)C2)cc1 (stereo unspecified) |  | 17.3% [at 5.75 µM]
42 | CCOC(=O)C1=NN(c2ccc(Cl)cc2)/C(=C/C2=NCCc3cc(OC)c(OC)cc32)S1 | 4.15 µM (active) | 
43 | CCC(=O)Nc1sc(C(=O)N2CCCCC2)c(C)c1C#N | 14.7 µM (active) | 
44 | O=C(Nc1ncccc1O)c1ccc(S(=O)(=O)N2CCCCCC2)cc1 | 5.22 µM (active) | 

Row | SMILES | Potency | activity change, negative = inhibition
45 | O=C(COc1ccc2c(c1)CCC2)N1CCN(c2ccc(F)cc2)CC1 | inactive | 
46 | Cn1nnnc1SCC(=O)Nc1ccccc1C(=O)NC1CC1 | inactive | 
47 | COc1cc([N+](=O)[O-])ccc1NC(=O)COC(=O)CCOc1ccc(C)cc1 | inactive | 
48 | Cc1ccc(-n2c(SCC(=O)N/N=C/C=C/c3ccccc3[N+](=O)[O-])nc3ccccc3c2=O)cc1 | 10.4 µM (active) | 
49 | CC1Cc2nc(SCC(=O)Nc3ccccc3F)n(C)c(=O)c2S1 (stereo unspecified) | inactive | 
50 | COc1ccc(S(=O)(=O)c2c[nH]c(=S)[nH]c2=O)cc1Cl | inactive | 
51 | Cc1csc2nc(O)c(C(=O)NCCN3CCOCC3)c(=O)n12 | inactive | 
52 | COc1cc(NC(=O)CCS(=O)(=O)c2ccc3c(c2)oc(=O)n3C)cc(OC)c1 | 1.47 µM (active) | 
53 | COc1ccc(C(=O)NCCSc2ccccc2C)cc1 | 3.29 µM (active) | 
54 | Cn1c(SCC(=O)N2CCCCC2)nc2c(c1=O)SCC2 | inactive | 
55 | O=C(Nc1nnc(CCN2CCCCC2)s1)c1cccc(Cl)c1 | inactive | 
56 | Cc1nc(Cl)c2oc3ccccc3c2n1 | inactive | 
57 | Cc1sc2c(c1C)c(=O)n(-c1ccccc1)c(=O)n2CC(=O)NCC1CCCO1 (stereo unspecified) | inactive | 
58 | O=C(NC1CCN(C(=S)Nc2ccc(Cl)cc2)CC1)C1CCCCC1 | inactive | 
59 | O=C1c2ccccc2C(=O)C1c1ccccc1F | inactive | 
60 | Cc1cnc(C(=O)N2CCCC(N3CCN(c4ccccc4F)CC3)C2)cn1 (stereo unspecified) | inactive | 
61 | CCOc1ccc2nc(N3CCCN(C(=O)Nc4ccccc4C)CC3)c(C#N)cc2c1 | 13.1 µM (active) | 
62 | Oc1c(CN2CCCC2)cc(COCc2ccccc2)c2cccnc12 | 2.08 µM (active) | 
63 | Clc1ccc(C2=CSC3=Nc4cccc5cccc(c45)N23)cc1 | 3.7 µM (active) | 
64 | COCCN1C(=O)C(=O)/C(=C(/O)c2ccc(S(=O)(=O)N3CCOCC3)cc2)C1c1ccc(OC)c(OC)c1 (stereo unspecified) | inactive | 
65 | CC1C(=O)Nc2ccccc2N1C(=O)c1c(F)cccc1F (stereo unspecified) | inactive | 
66 | Cc1ccc(C(O)P(=O)(OC(C)C)c2ccc(N(C)C)cc2)cc1 (stereo unspecified) | inactive | 

Row | SMILES | Potency | activity change, negative = inhibition
67 | CCCCSc1nc2ccccc2[nH]1 | inactive | 
68 | CCCCn1c(=S)[nH]c2cc(S(=O)(=O)N3CCCCC3)ccc21 | 9.28 µM (active) | 
69 | CC(C)OC(=O)CN1C(=O)C(=O)c2ccccc21 | 2.08 µM (active) | 
70 | COc1cccc(N2C(=O)CC(N3CCc4ccccc4C3)C2=O)c1 (stereo unspecified) | inactive | 
71 | COc1ccc(S(=O)(=O)n2nc(C)c(S(=O)(=O)N3CCOCC3)c2C)cc1 | inactive | 
72 | Cc1ccc(NC(=O)C(CC(=O)O)C2CCCO2)c(C)c1 (stereo unspecified) | inactive | 
73 | CCCCN(C(=O)C1CCC1)c1c(N)n(Cc2ccccc2)c(=O)[nH]c1=O | inactive | 
74 | CC(C)(C)C(=O)NC1CC2CCCC(C1)N2C(=O)Nc1ccccc1F (stereo unspecified) | inactive | 
75 | COc1ccc(Cl)cc1-n1c(C)cc(C(=O)OCC(=O)N2CC(=O)Nc3ccccc32)c1C | 4.15 µM (active) | 
76 | CCN(c1ccccc1)S(=O)(=O)c1cc2c(cc1C)n(C)c(=O)c(=O)n2C | inactive | 
77 | CC(C)(C)NC(=O)NC(=O)CN1CCC(Cc2ccccc2)CC1 | inactive | 
78 | C[C@H](NC(=O)C1CC(=O)N(c2ccc3c(c2)OCCO3)C1)C(=O)N1CCC(C(=O)O)CC1 (stereo partly specified) | inactive | 
79 | CCCn1nc(C(=O)Nc2ccc3nc(C)sc3c2)c2ccccc2c1=O | inactive | 
80 | CSc1ccccc1OCc1cc(C(=O)N2C[C@H]3CC[C@H]2C3)no1 | inactive | 
81 | CC(=O)Nc1cccc([N+](=O)[O-])c1 | inactive | 
82 | Cc1nc2ccccc2c(=O)n1-c1ccc(NS(=O)(=O)c2ccc(F)cc2F)cc1 | inactive | 
83 | O=C(N/N=C/c1ccccn1)c1ccc(S(=O)(=O)N2CCCCCC2)cc1 | inactive | 
84 | [2H]C(CCOS(N)(=O)=O)c1ccccc1 (stereo unspecified) | inactive | 
85 | O=C(COC(=O)CNS(=O)(=O)c1ccc(F)c(F)c1F)NC1CCCC1 | inactive | 
86 | O=C(Nc1cccc(-n2cnnn2)c1)c1cccnc1 | inactive | 
87 | Cc1ccc(NC(=S)NCCc2ccc(Cl)cc2)c(C)c1 | inactive | 
88 | COc1ccc(-c2cc3ncccc3cn2)cc1 | inactive | 

Row | SMILES | Potency | activity change, negative = inhibition
89 | COc1ccc(CNC(=O)C2CCN(C(=O)c3ccccc3)CC2)cc1 | inactive | 
90 | COc1ccccc1NC(=S)N1CCN(C(c2ccccc2)c2ccccc2)CC1 | inactive | 
91 | CCc1ccc(S(=O)(=O)NCC(O)COc2ccc(OC)cc2)cc1 (stereo unspecified) | inactive | 
92 | O=C(NCc1ccccc1Cl)NC(=O)c1csc([N+](=O)[O-])c1 | inactive | 
93 | O=S(=O)(c1cccc(-c2nnc3n2CCCCC3)c1)N1CCOCC1 | inactive | 
94 | COc1ccc(C(C)(C)C)cc1NC(=O)CCN1C(=O)C2CCCCC2C1=O (stereo unspecified) | inactive | 
95 | Cc1nc(C)c2c(c1C(F)(F)F)-c1ccccc1C2(F)F | 11.7 µM (active) | 
96 | COCCN1C(=O)C(=O)/C(=C(/O)c2ccc(S(=O)(=O)N3CCCCC3)cc2)C1c1ccc(OC)c(OC)c1 (stereo unspecified) | 9.28 µM (active) | 
97 | O=C(NCCCn1ccnc1)/C(=C\c1ccccc1F)NC(=O)c1ccccc1 | inactive | 
98 | CC1CCCN(C(C(=O)Nc2ccc(C(C)C)cc2)c2ccc3c(c2)OCO3)C1 (stereo unspecified) | inactive | 
99 | COc1ccccc1C(=O)N(Cc1ccc(C)o1)C1CCS(=O)(=O)C1 (stereo unspecified) | inactive | 
100 | CCCCc1nc(SCC(=O)Nc2nnc(C(C)C)s2)n[nH]1 | inactive | 
101 | COc1ccccc1OCCC(=O)OCC(=O)NCc1ccccc1 | inactive | 
102 | COc1ccc(-c2cc(C(=O)N(C)Cc3ccccc3)c3ccccc3n2)cc1 | inactive | 
103 | O=C(NC1CC2CCCC(C1)N2C(=O)N1CCCCC1)C1CCCCC1 (stereo unspecified) | 14.7 µM (active) | 
104 | CC(=O)Nc1ccccc1OC(=O)N1CCOCC1 | inactive | 
105 | Cc1nn(C(C)(C)C)c(OC(=O)CC(C)C)c1S(=O)(=O)c1ccccc1 | 9.28 µM (active) | 
106 | CC(=O)Nc1cccc(-c2cnc3ccccc3n2)c1 | inactive | 
